Outcome and AC50 data for 28 compounds are collected here from PubChem BioAssay (EPA / NIEHS).

One may read the AC50 as the concentration giving half of the maximal activity seen.

Inconclusive results are not listed. The source made the active and inactive calls. How the source made its calls, unless noted: active means hit-call score of the fitted dose curve at least 0.9, where 1 is the maximum; inconclusive means response in the unintended direction; inactive means score below 0.9.

Experiment [1] concerns the target Glucocorticoid receptor (Homo sapiens) (UniProt P04150). The experiment can be described thus: ATG_GR_TRANS: Attagene TRANS-FACTORIAL HepG2 Assay for human Glucocorticoid Receptor (GR) (AID 2282978).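 Further: activators score as hits since higher reporter transcript over DMSO is fitted.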 The settings on record: HepG2 Attagene TRANS GR reporter, mRNA transcription. The procedure, abridged:
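Reporter transcript levels, detected by fluorescence after RT-PCR and capillary electrophoresis, served as the endpoint. HepG2 cells bearing transfected GAL4-UAS reporters responsive to NR-GAL4 chimeras were incubated with compound 24 h; DMSO defined baseline.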

In experiment [2] the target is Bile acid receptor (Homo sapiens) (UniProt Q96RI1). The experiment can be described thus: ATG_FXR_TRANS: Attagene TRANS-FACTORIAL HepG2 Assay for Farnesoid X Receptor (FXR) (AID 2282979).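 Further: hits raise reporter mRNA above DMSO so AC50 marks FXR activation.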 The settings on record: HepG2 Attagene TRANS FXR-GAL4 reporter transcription. The procedure, abridged: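 HepG2 cells were transiently transfected with GAL4-UAS reporters driven by chimeric NR-Gal4 proteins and dosed for 24 h. Reporter mRNA was quantified by RT-PCR, fluorescent labelling, HpaI digestion and capillary electrophoresis, with gain of signal scored versus DMSO.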
Bile acid receptor (Homo sapiens), sequence (Q96RI1 whole entry, looked up, the tested form may be a part): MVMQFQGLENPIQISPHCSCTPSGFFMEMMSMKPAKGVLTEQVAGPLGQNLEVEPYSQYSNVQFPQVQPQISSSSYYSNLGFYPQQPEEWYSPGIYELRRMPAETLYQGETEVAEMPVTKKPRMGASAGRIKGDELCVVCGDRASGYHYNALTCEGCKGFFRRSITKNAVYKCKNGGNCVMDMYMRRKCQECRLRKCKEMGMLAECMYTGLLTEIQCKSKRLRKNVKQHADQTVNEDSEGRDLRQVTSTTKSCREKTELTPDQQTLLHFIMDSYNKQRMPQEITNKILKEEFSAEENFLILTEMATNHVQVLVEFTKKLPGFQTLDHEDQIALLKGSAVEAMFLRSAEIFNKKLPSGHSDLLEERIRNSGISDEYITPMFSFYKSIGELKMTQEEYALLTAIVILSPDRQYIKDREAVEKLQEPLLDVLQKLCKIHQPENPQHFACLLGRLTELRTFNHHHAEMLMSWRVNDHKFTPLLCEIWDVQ

The target of experiment [3] is Oxysterols receptor LXR-beta (Homo sapiens) (UniProt P55055). The experiment can be described thus: ATG_LXRb_TRANS: Attagene TRANS-FACTORIAL HepG2 Assay for human Liver X Receptor beta (LXRb) (AID 2282981). The settings on record: HepG2 Attagene TRANS GAL4-LXRb reporter, mRNA. The procedure, abridged:
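HepG2 cells transiently transfected with GAL4-UAS reporter units for chimeric NR-Gal4 proteins, dosed for 24 h. Reporter transcripts measured by RT-PCR and capillary electrophoresis; gain-of-signal fitting relative to DMSO.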

A short description of experiment [4]: ATG_M_32_TRANS: Attagene TRANS-FACTORIAL HepG2 Assay for M32 Transcription Factor (Internal Marker) (AID 2282984).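 Further: transcript level of a background control reporter unit measured by RT-PCR and capillary electrophoresis.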 The settings on record: HepG2 Attagene TRANS M32 internal marker reporter. In short, it runs like this:
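HepG2 cells transiently transfected with GAL4-UAS reporter units, dosed for 24 hours. Reporter mRNA quantified by RT-PCR, 6-FAM labelling, HpaI digestion and capillary electrophoresis; internal-marker signal fitted upward relative to DMSO.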

Experiment [5] deals with Transcriptional activator Myb (Homo sapiens) (UniProt P10242). The experiment can be described thus: ATG_Myb_CIS: Attagene CIS-FACTORIAL HepG2 Assay for human Myeloblastosis (Myb) Proto-Oncogene Transcription Factor (AID 2282986; active means hit-call score of the fitted dose curve at least 0.9, where 1 is the maximum; inactive means score below 0.9). To be noted: HepG2 Attagene CIS-FACTORIAL Myb reporter transcription; actives raise or lower the signal. The procedure, abridged:
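Transiently transfected HepG2 cells, treated 24 h. Reporter mRNA quantified by RT-PCR/capillary electrophoresis; bidirectional fit relative to DMSO.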

For experiment [6], the target named is Nuclear respiratory factor 1 (Homo sapiens) (UniProt Q16656). The experiment can be described thus: ATG_NRF1_CIS: Attagene CIS-FACTORIAL HepG2 Assay for human Nuclear Respiratory Factor 1 (NRF1) Orphan Gene (AID 2282987; active means hit-call score of the fitted dose curve at least 0.9, where 1 is the maximum; inactive means score below 0.9). The settings on record: HepG2 NRF1 cis-element reporter, Attagene multiplex; actives raise or lower the signal. In short, it runs like this:
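Cells (HepG2, transient MRTU transfection) are exposed to compound for 24 h, then RNA isolated and reporter mRNA amplified and fluorescently labelled. Fragments are separated by capillary electrophoresis; signal change is fitted bidirectionally relative to DMSO.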

The target in experiment [7] is Oxysterols receptor LXR-alpha (Homo sapiens) (UniProt Q13133). The experiment can be described thus: ATG_LXRa_TRANS: Attagene TRANS-FACTORIAL HepG2 Assay for human Liver X Receptor alpha (LXRa) (AID 2282980). To be noted: HepG2 Attagene TRANS reporter, LXRa transactivation. The procedure, abridged:
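HepG2 cells transiently transfected with GAL4-UAS reporter units for chimeric NR-Gal4 proteins, exposed to chemicals for 24 h. Reporter mRNA quantified by RT-PCR and capillary electrophoresis; gain of signal fitted relative to DMSO.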

The target of experiment [8] is Hepatocyte nuclear factor 4-alpha (Homo sapiens) (UniProt P41235). The experiment can be described thus: ATG_HNF4a_TRANS: Attagene TRANS-FACTORIAL HepG2 Assay for human Hepatocyte Nuclear Factor 4 alpha (HNF4a) (AID 2282982). To be noted: HepG2 HNF4a transactivation reporter, mRNA readout. In short, it runs like this: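 HepG2 cells transiently transfected with HNF4a-Gal4 chimera and GAL4-UAS reporter units, dosed for 24 h. Reporter mRNA measured by RT-PCR, fluorescent primer extension and capillary electrophoresis; gain-of-signal fitted relative to DMSO.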
Hepatocyte nuclear factor 4-alpha (Homo sapiens), sequence (P41235 whole entry, looked up, the tested form may be a part): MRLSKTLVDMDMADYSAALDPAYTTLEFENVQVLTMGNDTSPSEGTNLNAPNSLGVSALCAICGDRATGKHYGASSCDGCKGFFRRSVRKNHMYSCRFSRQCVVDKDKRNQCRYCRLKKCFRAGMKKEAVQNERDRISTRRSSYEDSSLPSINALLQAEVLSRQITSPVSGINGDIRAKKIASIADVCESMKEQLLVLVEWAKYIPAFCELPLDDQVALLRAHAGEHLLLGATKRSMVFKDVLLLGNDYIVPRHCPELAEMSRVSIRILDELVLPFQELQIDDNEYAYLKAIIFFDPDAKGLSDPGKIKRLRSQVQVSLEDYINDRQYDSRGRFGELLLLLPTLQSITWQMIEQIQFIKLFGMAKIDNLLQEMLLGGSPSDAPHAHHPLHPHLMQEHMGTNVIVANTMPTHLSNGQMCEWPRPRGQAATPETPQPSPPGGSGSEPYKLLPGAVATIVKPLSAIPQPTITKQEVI

Experiment [9] can be described thus: ATG_M_06_TRANS: Attagene TRANS-FACTORIAL HepG2 Assay for M06 Transcription Factor (Internal Marker) (AID 2282983). The settings on record: HepG2 Attagene TRANS M06 internal marker reporter. The procedure, abridged: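 HepG2 cells transiently transfected with GAL4-UAS multiple reporter units, dosed 24 h. Reporter RNA reverse-transcribed, PCR-amplified, 6-FAM-labeled, HpaI-digested and quantified by capillary electrophoresis; this internal-marker signal fitted upward relative to DMSO.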

In experiment [10] the target is Nuclear receptor subfamily 4 group A member 2 (Homo sapiens) (UniProt P43354). The experiment can be described thus: ATG_NURR1_TRANS: Attagene TRANS-FACTORIAL HepG2 Assay for human Nuclear Receptor Related Protein 1 (NURR1) (AID 2282985). The settings on record: HepG2 Attagene TRANS reporter, mRNA readout. The procedure, abridged:
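HepG2 cells transiently transfected with NURR1-Gal4 chimera and GAL4-UAS reporter units; after 24 hr compound exposure, reporter mRNA quantified by RT-PCR and capillary electrophoresis; gain of signal fitted against DMSO.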

Oxysterols receptor LXR-beta (Homo sapiens), sequence (P55055 whole entry, looked up, the tested form may be a part): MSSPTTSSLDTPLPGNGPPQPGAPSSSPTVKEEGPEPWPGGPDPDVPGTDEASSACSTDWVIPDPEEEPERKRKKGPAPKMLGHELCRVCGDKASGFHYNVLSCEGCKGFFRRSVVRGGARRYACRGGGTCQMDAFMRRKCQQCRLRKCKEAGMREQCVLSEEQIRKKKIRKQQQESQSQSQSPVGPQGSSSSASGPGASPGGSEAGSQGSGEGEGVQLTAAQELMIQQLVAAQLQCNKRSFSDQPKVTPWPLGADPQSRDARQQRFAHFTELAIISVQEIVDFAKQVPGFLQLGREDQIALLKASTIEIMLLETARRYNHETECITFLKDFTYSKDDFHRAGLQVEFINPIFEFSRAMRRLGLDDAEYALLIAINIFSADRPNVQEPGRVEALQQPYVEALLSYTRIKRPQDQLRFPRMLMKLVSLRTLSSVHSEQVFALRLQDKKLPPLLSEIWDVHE
Nuclear respiratory factor 1 (Homo sapiens), sequence (Q16656 whole entry, looked up, the tested form may be a part): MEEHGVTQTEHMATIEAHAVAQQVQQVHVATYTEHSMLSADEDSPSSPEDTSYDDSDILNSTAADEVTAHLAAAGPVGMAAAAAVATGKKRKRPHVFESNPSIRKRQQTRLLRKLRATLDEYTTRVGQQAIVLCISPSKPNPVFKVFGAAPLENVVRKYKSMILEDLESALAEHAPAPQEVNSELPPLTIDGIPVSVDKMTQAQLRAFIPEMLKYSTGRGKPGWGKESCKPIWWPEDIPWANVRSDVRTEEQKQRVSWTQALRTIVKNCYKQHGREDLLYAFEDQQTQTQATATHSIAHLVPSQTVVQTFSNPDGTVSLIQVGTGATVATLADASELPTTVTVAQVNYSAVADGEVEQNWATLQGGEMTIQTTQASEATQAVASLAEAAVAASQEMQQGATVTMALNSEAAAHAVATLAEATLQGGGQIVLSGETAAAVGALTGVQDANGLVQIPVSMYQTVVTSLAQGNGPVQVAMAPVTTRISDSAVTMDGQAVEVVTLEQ
Oxysterols receptor LXR-alpha (Homo sapiens), sequence (Q13133 whole entry, looked up, the tested form may be a part): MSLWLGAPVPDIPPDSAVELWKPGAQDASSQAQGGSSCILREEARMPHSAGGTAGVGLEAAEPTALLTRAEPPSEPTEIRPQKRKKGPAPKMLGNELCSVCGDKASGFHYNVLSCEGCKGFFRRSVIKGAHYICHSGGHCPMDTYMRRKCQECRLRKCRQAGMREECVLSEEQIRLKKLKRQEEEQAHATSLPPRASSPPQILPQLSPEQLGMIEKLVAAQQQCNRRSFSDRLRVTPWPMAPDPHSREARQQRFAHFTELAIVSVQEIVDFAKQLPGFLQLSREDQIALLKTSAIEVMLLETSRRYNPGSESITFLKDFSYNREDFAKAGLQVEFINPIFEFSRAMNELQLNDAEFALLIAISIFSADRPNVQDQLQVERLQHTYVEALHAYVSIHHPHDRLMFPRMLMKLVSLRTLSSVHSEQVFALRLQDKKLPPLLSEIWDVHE
Glucocorticoid receptor (Homo sapiens), sequence (P04150 whole entry, looked up, the tested form may be a part): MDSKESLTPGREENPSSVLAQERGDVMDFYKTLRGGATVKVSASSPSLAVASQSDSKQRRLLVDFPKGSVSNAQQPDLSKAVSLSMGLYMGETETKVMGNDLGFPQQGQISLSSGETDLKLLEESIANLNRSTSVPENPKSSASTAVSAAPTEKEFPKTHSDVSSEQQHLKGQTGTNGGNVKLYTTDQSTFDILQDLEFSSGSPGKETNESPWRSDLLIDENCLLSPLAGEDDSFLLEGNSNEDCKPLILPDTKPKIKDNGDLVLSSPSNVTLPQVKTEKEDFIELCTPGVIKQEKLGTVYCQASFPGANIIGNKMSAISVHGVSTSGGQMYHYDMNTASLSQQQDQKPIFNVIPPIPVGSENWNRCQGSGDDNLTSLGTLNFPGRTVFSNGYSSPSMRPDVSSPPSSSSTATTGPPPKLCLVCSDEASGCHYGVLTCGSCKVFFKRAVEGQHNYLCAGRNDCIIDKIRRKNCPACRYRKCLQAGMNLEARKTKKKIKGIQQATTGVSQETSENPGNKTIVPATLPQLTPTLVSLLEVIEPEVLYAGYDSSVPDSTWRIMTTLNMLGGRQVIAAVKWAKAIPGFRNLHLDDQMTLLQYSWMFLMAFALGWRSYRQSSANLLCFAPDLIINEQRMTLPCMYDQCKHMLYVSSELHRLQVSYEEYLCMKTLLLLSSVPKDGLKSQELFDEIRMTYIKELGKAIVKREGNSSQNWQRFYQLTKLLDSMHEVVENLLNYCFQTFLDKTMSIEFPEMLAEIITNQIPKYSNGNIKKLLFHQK
Transcriptional activator Myb (Homo sapiens), sequence (P10242 whole entry, looked up): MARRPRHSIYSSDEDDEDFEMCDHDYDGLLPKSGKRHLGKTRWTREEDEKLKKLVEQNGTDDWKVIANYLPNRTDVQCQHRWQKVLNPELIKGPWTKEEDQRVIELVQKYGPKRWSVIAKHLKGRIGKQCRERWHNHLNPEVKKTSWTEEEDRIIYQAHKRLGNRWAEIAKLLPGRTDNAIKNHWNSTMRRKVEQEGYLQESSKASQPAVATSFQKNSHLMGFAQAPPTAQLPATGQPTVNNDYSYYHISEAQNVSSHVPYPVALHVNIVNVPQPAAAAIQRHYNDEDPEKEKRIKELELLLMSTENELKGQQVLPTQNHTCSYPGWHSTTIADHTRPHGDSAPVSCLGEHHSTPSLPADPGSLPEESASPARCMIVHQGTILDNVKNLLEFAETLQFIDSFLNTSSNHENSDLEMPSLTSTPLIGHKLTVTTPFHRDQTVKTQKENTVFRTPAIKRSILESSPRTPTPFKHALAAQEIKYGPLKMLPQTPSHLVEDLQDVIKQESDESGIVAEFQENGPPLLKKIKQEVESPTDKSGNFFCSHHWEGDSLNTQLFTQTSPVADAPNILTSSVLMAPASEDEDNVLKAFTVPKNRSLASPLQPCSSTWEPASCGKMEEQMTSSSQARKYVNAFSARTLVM
Nuclear receptor subfamily 4 group A member 2 (Homo sapiens), sequence (P43354 whole entry, looked up, the tested form may be a part): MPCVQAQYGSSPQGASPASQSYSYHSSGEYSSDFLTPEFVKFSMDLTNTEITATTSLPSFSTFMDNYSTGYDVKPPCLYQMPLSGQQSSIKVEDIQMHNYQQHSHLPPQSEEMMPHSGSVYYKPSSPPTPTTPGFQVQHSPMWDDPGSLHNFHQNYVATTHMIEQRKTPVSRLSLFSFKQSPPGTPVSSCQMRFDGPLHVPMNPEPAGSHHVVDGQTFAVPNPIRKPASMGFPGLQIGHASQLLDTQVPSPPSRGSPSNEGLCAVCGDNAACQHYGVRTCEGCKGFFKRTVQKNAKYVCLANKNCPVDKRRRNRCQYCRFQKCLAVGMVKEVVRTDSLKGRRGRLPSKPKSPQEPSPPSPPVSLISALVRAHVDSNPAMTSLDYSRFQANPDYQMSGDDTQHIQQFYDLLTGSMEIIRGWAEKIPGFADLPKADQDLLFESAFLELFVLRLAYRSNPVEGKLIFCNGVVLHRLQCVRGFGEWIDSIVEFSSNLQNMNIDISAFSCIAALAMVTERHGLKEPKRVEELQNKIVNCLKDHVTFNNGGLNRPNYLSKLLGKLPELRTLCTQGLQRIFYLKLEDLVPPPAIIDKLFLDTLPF

Turning to `CN(C)CCOCCN(C)C`, the outcome in experiment [1], in experiment [2], in experiment [3], in [4], in [5] and in [6] was inactive.

Take `O=C(O)CCCCCCCCCCC(=O)O`: the compound was classed as inactive in experiment [1], in [7], in [3], in experiment [8], in [9] and in [10]. The outcome in experiment [5] and in experiment [6] was inactive.

Turning to `COc1cc(C(C)(C)C)c(O)c(C(C)(C)C)c1`, the compound was called inactive in [1], in [2], in experiment [7], in [9], in experiment [10] and in experiment [5]. For the same compound, the call in experiment [6] was inactive.

For `O=C(Nc1ccccc1)c1cc([N+](=O)[O-])ccc1Cl`, the compound was classed as inactive in [1], in experiment [2], in experiment [7], in [9], in experiment [4] and in experiment [10]. For the same compound, the call in experiment [5] and in experiment [6] was inactive.

With `CSc1nnc(C(C)(C)C)c(=O)[nH]1`, the outcome in [1], in experiment [2], in experiment [8], in experiment [4], in [5] and in [6] was inactive.

As for `c1ccc2c(c1)c1cccc3ccc4cccc2c4c31`, the compound was called inactive in experiment [1], in [2], in experiment [7], in [8], in [4] and in experiment [5]. In addition, the result in [6] was inactive.

Regarding `CC(C)(COC(=O)c1ccccc1)COC(=O)c1ccccc1`, the compound was classed as inactive in experiment [1], in experiment [7], in experiment [3], in experiment [8], in experiment [9] and in experiment [4]. The compound was called inactive in experiment [10], in [5] and in experiment [6].

Turning to `CC(=O)OCc1ccc2c(c1)OCO2`, the result in experiment [1], in experiment [2], in [7], in experiment [9], in experiment [4] and in [10] was inactive. The compound was called inactive in [5] and in experiment [6].

Regarding `CC(C#N)(CCC(=O)O)N=NC(C)(C#N)CCC(=O)O` (centres undefined), the call in experiment [1], in [2], in experiment [7], in [3], in experiment [9] and in [4] was inactive. The call in [5] and in experiment [6] was inactive.

Consider `CC1(C)CCC(C)(C)c2cc(C(=O)Nc3ccc(C(=O)O)cc3)ccc21`, for which the call in experiment [1], in experiment [3], in experiment [9], in experiment [4], in experiment [10] and in [5] was inactive. Besides, the figures for the AC50 in [2] and in [6] were 13 µM (active) and 93.6 µM (active), respectively.

Take `CCCCNC(=O)NS(=O)(=O)c1ccc(C)cc1`: the compound was classed as inactive in experiment [1], in experiment [2], in experiment [4], in [10], in experiment [5] and in experiment [6].

Consider `CCCC(=O)c1cc(O)c(O)cc1O`, for which the result in experiment [1], in experiment [2], in [7], in experiment [3], in experiment [9] and in experiment [10] was inactive. Further, the result in [5] and in experiment [6] was inactive.

For the compound `CC(CCO)CCc1ccccc1` (centres undefined), the call in [1], in experiment [2], in experiment [7], in experiment [9], in [4] and in [10] was inactive. Besides, the compound was called inactive in [5] and in experiment [6].

Regarding `CC1CCC(C(C)(C)O)CC1` (centres undefined), the compound was classed as inactive in [1], in experiment [2], in [7], in experiment [8], in experiment [4] and in experiment [10]. In addition, the compound was called inactive in experiment [5] and in experiment [6].

On to `Cc1cccc(C)c1C`, for which the compound was classed as inactive in experiment [1], in experiment [2], in [9], in [4], in experiment [5] and in experiment [6].

For the compound `CCC(O)CO` (centres undefined), the compound was called inactive in experiment [1], in [2], in [7], in experiment [8], in experiment [4] and in [5]. Besides, in [6], the result was inactive.

Turning to `BrC1CCC(Br)C(Br)CCC(Br)C(Br)CCC1Br` (centres undefined), the compound was classed as inactive in [1], in experiment [2], in experiment [7], in experiment [9], in [10] and in [5]. Besides, the AC50 in experiment [6] is 110 µM (active).

`COc1cc2ncnc(Nc3cccc(Cl)c3)c2cc1OC`: the result in experiment [1], in [2], in experiment [7], in experiment [3], in [8] and in experiment [9] was inactive. Also, the compound was called inactive in experiment [4], in [5] and in experiment [6].

`CC1=CCC2C(C1)C2(C)C` (centres undefined): the result in [1], in experiment [2], in [7], in [3], in [8] and in experiment [9] was inactive. The compound was classed as inactive in experiment [4], in experiment [5] and in experiment [6].

For the compound `O=C(O)c1cn(C2CC2)c2cc(N3CCNCC3)c(F)cc2c1=O`, the call in experiment [1], in experiment [2], in experiment [9] and in experiment [5] was inactive.

Take `CCC(=O)/C=C/C1C(C)=CCCC1(C)C` (centres undefined): the call in experiment [1], in [2], in experiment [7], in [3], in [8] and in experiment [9] was inactive. Further, the call in experiment [4], in experiment [10], in [5] and in experiment [6] was inactive.

Regarding `O=C(O)C[C@H](O)C[C@H](O)/C=C/c1c(C2CC2)nc2ccccc2c1-c1ccc(F)cc1`, the result in [1], in [2], in [3], in experiment [8], in [9] and in [4] was inactive. Also, the call in experiment [5] and in experiment [6] was inactive.

`CC(O)C(C)O` (centres undefined): the compound was classed as inactive in experiment [1], in [7], in experiment [3], in experiment [8], in experiment [9] and in experiment [10]. In addition, the compound was classed as inactive in experiment [5] and in experiment [6].

Turning to `C=CC(=O)OCCn1c(=O)n(CCOC(=O)C=C)c(=O)n(CCOC(=O)C=C)c1=O`, the call in experiment [1], in [2], in experiment [3], in experiment [8], in experiment [9] and in experiment [4] was inactive. The compound was classed as inactive in experiment [5] and in [6].

For `CCc1c(C)cc(N)c(CC)c1N`, the call in experiment [1], in experiment [2], in [8], in experiment [4], in experiment [10] and in experiment [5] was inactive. Also, in experiment [6], the result was inactive.

On to `CCCC(C)C=O` (centres undefined), for which the result in [1], in [2], in experiment [3], in [4], in experiment [5] and in experiment [6] was inactive.

Turning to `CC(CC(C)(C)C)CC(C)(C)CC(C)(C)C` (centres undefined), the compound was classed as inactive in experiment [1], in [2], in experiment [3], in [8], in experiment [9] and in [4]. The call in experiment [10], in [5] and in [6] was inactive.

Turning to `CC(=O)OCC=Cc1ccccc1`, the outcome in experiment [1], in [2], in experiment [4], in experiment [10], in experiment [5] and in [6] was inactive.
